High-throughput results as filed in PubChem BioAssay.
DT40 TDP1 no CPT: qHTS for Inhibitors of human tyrosyl-DNA phosphodiesterase 1 (TDP1): qHTS in cells in absence of CPT. DT40 Tdp1-/- hTDP1 cells, no CPT, ATP luminescence, 48 h. Potency, µM (highest dose often 46.2 µM), most hits filed as inhibitors. AID 686978, 2013. 420,000 tested, 15% active; further: nearly all actives have a fitted effect of over 55% in size
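Readout: luminescence from CellTiter-Glo after 30 min in the dark at RT. Cells: DT40 Tdp1-/- with stable hTDP1, 400/well. Exposure: compounds alone, ≥48 hr, 37 °C.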
TDP1 inh: TDP1 (human) enzyme inhibition; Q9NUW8; recombinant TDP1, AlphaScreen DNA substrate cleavage; Potency, µM (top dose mostly 130 µM), hits mostly inhibitors; 350,000 tested, 0.28% active; further: nearly all actives have a fitted effect of over 40% in size
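Enzyme-compound mixtures sat 15 min at room temperature, followed by a 5 min reaction with 15 nM final substrate and 10 min with AlphaScreen beads. Recombinant human Tdp1 was used at 1 nM final.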
TDP1 cell CPT: DT40-hTDP1 cell growth loss with CPT; chicken DT40 Tdp1-/-;hTDP1 cells + 20 nM CPT, ATP luminescence, 48 h; Potency, µM (top dose mostly 46.2 µM), most hits filed as inhibitors; 420,000 tested, 12% active; further: nearly all actives have a fitted effect of over 55% in size
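Chicken DT40 Tdp1-/- cells stably complemented with human TDP1 were seeded at 400 cells/well in medium containing 20 nM camptothecin, exposed to pin-transferred compounds, and grown at 37 °C for at least 48 hr. Viability was read as ATP luminescence.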
IL-1B inflam inh: blocks inflammasome-driven IL-1 beta release; THP-1 LPS/ATP IL-1B secretion, AlphaLISA, 16 h; hits give low values; activity change, % at 57.5 µM; 360,000 tested, 4.7% active; AID 743279; in the data active means activity change below about -50%; inconclusive means mostly about -30% to -49%
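THP-1 cells pretreated 1 hr with compounds (up to 57.5 uM final), then stimulated with LPS (250 ng/mL final) plus ATP (1.25 mM final); secreted IL-1B measured by AlphaLISA after 16 hr, decreased signal indicating inhibition.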
Six1-Eya2 inh: blocks human Six1 binding to Eya2 | Q15475+O00167 | AlphaScreen GST-Six1/His-Eya2 binding, biochemical; hits give low values | 360,000 tested, 0.56% active | AID 651725 | activity change, % (no concentration beside the values); in the data active means activity change below about -65%; inconclusive means mostly about -30% to -63%
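AlphaScreen with GST-Six1 and His-Eya2 (5X mix: 250 nM and 500 nM), glutathione donor and nickel acceptor beads; buffer 50 mM Tris pH 8.0, 300 mM NaCl, 1 mM TCEP; 1 h at 37 C in the dark.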
CtBP-E1A blk: CtBP/E1A binding inhibition; AID 651724; activity change, % (concentration not given with the values); 340,000 tested, 0.49% active; AlphaScreen GST-E1A/His-CtBP binding, 1536-well; hits give low values; in the data active means activity change below about -65%; inconclusive means mostly about -30% to -63%
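In 5 uL wells, 23 nL compound meets equimolar GST-E1A and His-CtBP (5X stock 125 nM each) for 2 h, 37 °C. Beads (5X, 50 ug/mL) then 1 h, 37 °C, dark.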
Numbers stand for hits; – = inactive; ? = inconclusive; · = no result shown; [ ] = another dose, or the depositor's remark. Only some compounds are listed: those with a hit (about 18% of all), similar ones and a draw of the others. Unless noted, the call rests on the fitted dose curve; in most records, active means well fitted curve in the direction sought with a large enough effect; inconclusive means small, poorly fitted or top-dose-only effect, or another doubt; inactive means no such curve, though single readings can be large; an effect the other way counts as inactive or inconclusive.

SMILES | DT40 TDP1 no CPT | TDP1 inh | TDP1 cell CPT | IL-1B inflam inh | Six1-Eya2 inh | CtBP-E1A blk
CCCCC(=O)OCc1cc(=O)n2nc(C3CC3)sc2n1 | – | – | – | · | · | ·
CC1=C(C(N)=O)C(c2cccc(OCc3ccccc3)c2)n2nnnc2N1 (configuration not stated) | – | – | – | ? | – | –
CCc1ncc(CN2CCCC(C(=O)Nc3cccc(-c4cccc(C)c4)c3)C2)cn1 (configuration not stated) | ? | – | ? | – | – | –
COc1ccc(CN(CCC(c2ccc3c(c2)OCO3)c2ccccc2OC)C(C)=O)cc1 (configuration not stated) | 21µM | –[12.3 µM] | ? | · | · | ·
Cc1cccc(C)c1N(CC(=O)N1CCOCC1)S(C)(=O)=O | – | · | – | – | – | –
CCc1ccc(N/C(N)=N/c2nc(CSc3ncccn3)cc(=O)[nH]2)cc1 | 13µM | – | ? | – | – | ·
CC1CCN(C(=O)COC(=O)Cn2cnc3ccccc32)CC1 | – | – | – | – | – | –
Cc1cc(-c2onc(C)c2C(=O)N/N=C/c2ccccc2)no1 | – | – | – | – | – | –
C[C@@H]1CCCCO[C@@H](CN(C)Cc2ccccc2)[C@@H](C)CN([C@H](C)CO)C(=O)c2cc(NC(=O)Nc3cccc4ccccc34)ccc2O1 | 21µM | · | – | – | – | –
CCOC(=O)Cn1c(=N)n(CCOc2ccc(OC)cc2)c2ccccc21 | – | – | – | ? | – | –
C=CCN(C(=O)CCc1ccccc1OC)c1nc(-c2ccc(S(C)(=O)=O)cc2)cs1 | 9.2µM | · | 16.4µM | -56.8 | – | –
COc1ccc(-c2csc(N(CCCN(C)C)C(=O)c3ccccc3C)n2)cc1 | 4.61µM | · | 3.66µM | -76.0 | – | ?
O=C(c1ccc2c(c1)CCC2)N1CCN(Cc2c(F)cccc2Cl)CC1 | ? | · | ? | – | – | –
CC(=O)c1ccc(N2Cc3ccccc3C2=NC(=O)c2cccs2)cc1 | ? | – | ? | – | – | –
CCCCCCN(C(=O)CCCCCN1C(=O)NC(c2ccc3ccccc3c2)C(C(=O)OCc2ccccc2)=C1C)C(C(=O)NCCCC)c1ccc(OCC(=O)OC)c(C(=O)OC)c1 (configuration not stated) | · | – | · | · | · | ·
COc1ccc(OC)c(-c2csc(NC(=O)Cc3ccc(F)cc3)n2)c1 | ? | · | – | -69.0 | – | –
CCC(=O)N(Cc1ccco1)c1nc(-c2ccc(OC)cc2)cs1 | – | – | – | – | – | –
COc1ccc([N+](=O)[O-])cc1CSc1nnc(NC(C)=O)s1 | – | – | – | – | – | –
FC(F)Sc1ccc(-n2cc(-c3ccccc3)[n+]3c2CCC3)cc1 | 4.11µM | – | 5.8µM | – | – | –
COC(=O)c1ccc(NC2=CC(=O)CC(C)(C)C2)cc1 | 23µM | – | 23µM | ? | – | –
Cc1cccc(NC(=O)c2ccc(N3CCOCC3)c([N+](=O)[O-])c2)n1 | ? | – | ? | – | – | –
CSc1ccccc1OCc1cc(C(=O)NCCCn2nc(C)cc2C)no1 | 20.6µM | – | 16.4µM | – | – | –
COc1ccccc1-c1ccc(/C=N/O)o1 | – | · | – | – | – | –
COc1cc(NC(=O)COc2ccc(Cl)cc2)ccc1-c1cc2ccccc2oc1=O | 4.6µM | – | 4.1µM | – | – | –
COc1cccc(N2CCN(Cc3cccnc3)CC2)c1 | – | – | – | – | – | –
SMILES | DT40 TDP1 no CPT | TDP1 inh | TDP1 cell CPT | IL-1B inflam inh | Six1-Eya2 inh | CtBP-E1A blk
CCOc1cccc(OCCOc2ccccc2[N+](=O)[O-])c1 | ? | – | – | – | – | –
COc1cccc(/C=N/NC(N)=S)c1OS(=O)(=O)c1ccccc1 | – | – | ? | – | – | –
COc1ccc(-c2cn(-c3ccc(OC)cc3)c3[n+]2-c2ccccc2CC3)cc1 | 0.206µM | – | 0.259µM | -59.2 | – | –
Cc1ccc(Cl)cc1NC(=O)c1sc2nc(-c3ccccc3)cn2c1C | 14.6µM | – | 20.6µM | · | · | ·
CC(C)c1ccc(-c2cc(C(=O)N3CCOCC3)c3cc(Br)ccc3n2)cc1 | ? | – | ? | -73 | – | –
CC(OC(=O)c1cnc(Cl)c(Cl)c1)C(=O)NCc1ccccc1 (configuration not stated) | – | – | ? | -87.2 | – | –
Cc1ccnc(NS(=O)(=O)c2ccc(NC(=O)c3ccc([N+](=O)[O-])s3)cc2)n1 | ? | – | ? | – | – | ?
O=C(CNC(=O)c1ccccc1Cl)Nc1ccc(F)cc1 | – | – | ? | – | – | –
Cc1ccc(-c2[nH]ncc2C(=O)c2cccc(F)c2)c(O)c1 | 14.6µM | · | ? | – | – | –
CCN(C(=O)Cn1nc(C)n2c(cc3cc(C)ccc32)c1=O)c1ccccc1 | ? | – | ? | -51.3 | – | –
Cc1cccc(C)c1Nc1oc(-c2ccccc2)nc1-c1cccc2ccccc12 | · | – | · | · | · | ·
CC(=O)c1ccccc1-c1ccc2c(c1)CC(CNC(=O)C[C@@H]1C[C@@H](C)NC(=S)N1)O2 (some centres not stated) | – | · | –[9.04 µM] | · | · | ·
CCCc1nc(NC2CCCCC2)c(C#N)c2c1COC(C)(C)C2 | 29µM | – | 18µM | – | – | –
COc1cc(CCCN2C(=O)C(=O)NC[C@@H]2Cc2ccc(O)cc2)cc(OC)c1OC | – | – | – | – | – | ·
COc1ccc(OC)c(-c2csc(NC(=O)c3ccc(OCC4CCCO4)cc3)n2)c1 (configuration not stated) | ? | – | ? | – | – | ·
COc1ccc(C)cc1NC(=O)C(Sc1nnc(Nc2cc(C)ccc2OC)s1)c1ccccc1 (configuration not stated) | ? | – | ? | – | – | –
C=C1C(=O)[C@]23C[C@H]1CCC2[C@@]1(C)C(C[C@@H]3O)[C@](C)(C(=O)OC)CC[C@@H]1O (some centres not stated) | 0.52µM | · | 1µM | -111 | – | –
CC(CNS(=O)(=O)c1ccccc1)Sc1ncccn1 (configuration not stated) | – | · | – | – | – | –
CN(C)CCN1C(=O)c2cccc3cc([N+](=O)[O-])cc(c23)C1=O | 0.26µM | · | 0.21µM | -102 | ? | –
CN1CCCc2cc(/C=C/c3ccnc4ccccc34)ccc21 | 14µM | · | 11µM | · | · | ·
